APE1 inh-1: APE1 (human) endonuclease inhibition | recombinant APE1, TAMRA/BHQ-2 abasic DNA cleavage fluorescence | Potency, µM (top dose mostly 65.8 µM), usual class: inhibitors | actives 0.35% (n = 350,000) | AID 2517; note: nearly all actives have a fitted effect of over 55% in size
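Measures dequenching upon AP-site incision of a 5'-TAMRA/3'-BHQ-2 THF-containing duplex, 50 nM; human APE1 0.75 nM after 15 min room-temperature exposure to compound; kinetic three-point read at one-minute spacing.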
RECQ1 helicase: RECQ1 (human) helicase inhibition; P46063; actives 0.54% (n = 240,000); RECQ1 DNA unwinding, red fluorescence kinetic read; Potency, µM (top dose mostly 57.3 µM), hits mostly inhibitors; AID 2549; note: nearly all actives have a fitted effect of over 30% in size
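RECQ1T1 50 nM; forked duplex (20 bp + 30-nt ss tails) 200 nM, ATP 2 mM final; pH 8.0, 2 mM MgCl2, 2.5 ug/ml poly(dI-dC); 15 min compound preincubation; discontinuous kinetic read over 2 h at RT.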
PGK inhibitor: inhibitors of T. brucei phosphoglycerate kinase | P07378 | PGK/GAPDH coupled, Kinase-Glo luminescence, 60 min | Potency, µM (highest dose often 57.5 µM), most hits filed as inhibitors | actives 0.043% (n = 380,000); note: nearly all actives have a fitted effect of over 60% in size
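Recombinant glycosomal PGK reaction used 1,3-bisphosphoglycerate generated in-well by GAPDH (100nM final) in 100mM TEA pH 7.6, 5mM MgCl2, 0.01% Tween-20. After 60 minutes at room temperature, ATP was read by Kinase-Glo Plus luminescence end-point.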
BLM helicase inh: inhibitors of human Bloom syndrome helicase BLM | AID 2528 | actives 0.2% (n = 350,000) | Potency, µM (top dose mostly 56.1 µM), actives largely listed as inhibitors | P54132 | recombinant BLM DNA unwinding, fluorescence dequenching; note: nearly all actives have a fitted effect of over 35% in size
Target sequence (P54132 whole entry, looked up): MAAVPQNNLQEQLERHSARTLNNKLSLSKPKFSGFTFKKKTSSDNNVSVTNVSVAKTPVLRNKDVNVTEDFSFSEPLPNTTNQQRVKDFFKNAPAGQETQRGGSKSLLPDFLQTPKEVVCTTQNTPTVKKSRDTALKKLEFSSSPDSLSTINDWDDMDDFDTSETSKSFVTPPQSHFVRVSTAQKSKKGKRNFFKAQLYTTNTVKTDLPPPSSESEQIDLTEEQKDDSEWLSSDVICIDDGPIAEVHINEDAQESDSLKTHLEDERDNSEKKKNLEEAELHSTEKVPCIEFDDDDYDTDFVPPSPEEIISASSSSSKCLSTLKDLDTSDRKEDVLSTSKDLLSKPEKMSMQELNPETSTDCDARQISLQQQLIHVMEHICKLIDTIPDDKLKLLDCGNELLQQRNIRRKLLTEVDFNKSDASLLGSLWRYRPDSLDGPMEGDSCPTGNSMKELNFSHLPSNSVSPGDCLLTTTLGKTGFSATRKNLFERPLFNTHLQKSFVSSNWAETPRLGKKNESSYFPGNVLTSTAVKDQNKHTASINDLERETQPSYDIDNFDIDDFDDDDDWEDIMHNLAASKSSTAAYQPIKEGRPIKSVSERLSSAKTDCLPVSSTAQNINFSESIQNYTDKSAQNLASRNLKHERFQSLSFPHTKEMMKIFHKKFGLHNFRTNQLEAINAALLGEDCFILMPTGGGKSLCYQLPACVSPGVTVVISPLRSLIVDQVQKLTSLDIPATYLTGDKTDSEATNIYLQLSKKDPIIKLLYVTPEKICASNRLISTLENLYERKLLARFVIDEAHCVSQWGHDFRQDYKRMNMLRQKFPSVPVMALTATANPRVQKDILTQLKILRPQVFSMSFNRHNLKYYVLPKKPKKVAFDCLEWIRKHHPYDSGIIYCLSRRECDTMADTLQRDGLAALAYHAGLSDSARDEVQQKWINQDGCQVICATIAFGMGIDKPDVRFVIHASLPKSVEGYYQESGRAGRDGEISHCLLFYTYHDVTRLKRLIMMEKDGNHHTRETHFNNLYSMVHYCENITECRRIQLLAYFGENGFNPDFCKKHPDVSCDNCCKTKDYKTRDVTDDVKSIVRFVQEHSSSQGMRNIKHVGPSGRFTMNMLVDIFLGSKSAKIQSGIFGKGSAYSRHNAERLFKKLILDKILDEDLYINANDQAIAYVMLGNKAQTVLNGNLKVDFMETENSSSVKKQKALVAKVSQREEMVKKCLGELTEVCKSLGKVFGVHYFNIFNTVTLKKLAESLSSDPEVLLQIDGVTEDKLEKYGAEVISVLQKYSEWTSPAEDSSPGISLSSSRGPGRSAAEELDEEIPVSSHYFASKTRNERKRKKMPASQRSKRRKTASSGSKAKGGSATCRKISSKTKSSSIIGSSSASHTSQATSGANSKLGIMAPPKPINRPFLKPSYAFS
FEN1 inhibitor: blocks human flap endonuclease 1 | P39748 | Recombinant FEN1 flap cleavage, fluorescence, 15 min | Potency, µM (highest dose often 114 µM), actives largely listed as inhibitors | actives 0.35% (n = 390,000) | AID 588795; note: nearly all actives have a fitted effect of over 65% in size
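Reaction started by adding substrate (50 nM final) to 10 nM enzyme after 15 min room-temperature compound preincubation. Reads at 0 and 15 min, with data normalized and fitted to a four-parameter Hill equation.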
DNA dye displace: displaces fluorescent dye from DNA, flagging APE1 artifacts | DNA fluorescent dye displacement counterscreen, fluorescence | shares compounds with APE1 inh-1 | AID 2564 | actives 7% (n = 480) | Potency, µM (top dose mostly 28.5 µM), usual class: inhibitors;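 note: loss of thiazole orange fluorescence as the dye is displaced from duplex DNA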
Endo IV inh: Endo IV (E. coli) inhibition counter-screen. actives 4% (n = 560). E. coli Endo IV, fluorogenic AP-site DNA cleavage. shares compounds with APE1 inh-1. Potency, µM (highest dose often 27.1 µM), actives largely listed as inhibitors
APE1 inh-2: APE1 (human) endonuclease inhibition, confirmation. shares compounds with APE1 inh-1. purified APE1, fluorogenic abasic-site DNA cleavage. Potency, µM (titrated, usually from 57.1 µM), usual class: inhibitors. actives 44% (n = 750). AID 2572; note: nearly all actives have a fitted effect of over 30% in size
APE1 FP: APE1 (human) DNA binding inhibition, fluorescence polarization. APE1 binding to TAMRA-labelled double-stranded DNA, fluorescence polarization displacement. Potency, µM (top dose mostly 28.5 µM), actives largely listed as inhibitors. shares compounds with APE1 inh-1. actives 7% (n = 480)
A number is an active result; – = inactive; ? = inconclusive; · = no result shown; ! = not active in a repeat. Compounds with a hit are over-represented: about 0.74% of the library has one in this group of screens. Calls come from the whole dose curve; as a rule, active = well fitted curve in the direction sought with a large enough effect; inconclusive = small, poorly fitted or top-dose-only effect, or another doubt; inactive = no such curve, though single readings can be large; an effect the other way counts as inactive or inconclusive.

SMILES | APE1 inh-1 | RECQ1 helicase | PGK inhibitor | BLM helicase inh | FEN1 inhibitor | others
CCc1ccc(N2C(=O)NC(=O)/C(=C\c3cccn3CCOc3ccc(C(C)C)cc3)C2=O)cc1 | – | 25.1µM | – | – | –
CC1(C)OC(c2ccccc2)=C/C(=C/C=C2C(=O)NC(=O)NC2=O)O1 | – | 25.1µM | ? | – | –
Cc1nc2c(=O)n(C)c(=O)nc-2n(C)n1 | – | – | ? | 0.794µM | –
CC(C)(C)c1ccc(/C=C2\Oc3cc(OC(=O)N4CCOCC4)ccc3C2=O)cc1 | – | – | – | – | ?
CN1/C(=C\C=Nc2ccccc2)C(C)(C)c2ccccc21 | ? | ? | – | – | –
CC/C(=N\NC(=S)Nc1ccccc1)c1c(O)[nH]c(=O)[nH]c1=O | – | – | – | – | –
Cc1cccc(N2C(=O)/C(=C/c3ccc(CN(CCC#N)S(C)(=O)=O)o3)C(=O)NC2=S)c1 | ? | 17.8µM | – | – | ?
Cc1ccc(-c2nc(CS(=O)CC(=O)N3CCC4(CC3)OCCO4)c(C)o2)cc1 (configuration not stated) | – | – | · | – | ·
[Hg+][c]1ccccc1 | · | · | · | – | 10µM
O=C1OCCC1NC1=NCCC1 (configuration not stated) | – | – | – | – | –
Cc1ccc(N2C(=O)NC(=O)/C(=C\c3cc(C)n(-c4cc(C(=O)O)cc(C(=O)O)c4)c3C)C2=O)cc1 | – | · | ? | – | 56.2µM
C[C@]12CCC3C(CC[C@H]4C[C@H](O)CC[C@]34C)[C@@H]1CC[C@@H]2C(=O)CO (some centres not stated) | – | – | · | · | ·
Oc1c(Br)cc(Br)cc1Br | – | – | – | – | –
Clc1ccc(COC(Cn2ccnc2)c2ccc(Cl)cc2Cl)cc1 (configuration not stated) | ? | ? | – | – | ?
C1=NCCCN2CCCCC12 (configuration not stated) | · | · | – | · | ·
O=C1NC(=S)N(c2ccc(F)cc2)C(=O)/C1=C/c1ccco1 | 0.212µM | · | · | 3.16µM | ·
CCN1C(=O)/C(=C/c2ccc3c(c2)CCN3CCCCl)C(=O)NC1=S | – | – | – | ? | ?
O=C1NC(=O)C(=Cc2ccc(-c3ccc(F)cc3O)o2)C(=O)N1 | – | · | – | – | 17.8µM
CCCCC/C=C\C/C=C\C/C=C\C/C=C\CCCC(=O)NCC(=O)O | ? | 3.55µM! | · | – | ?
CCN(CC)CCN1C(=O)CN=C(c2ccccc2F)c2cc(Cl)ccc21 | · | · | · | – | ·
COc1ccc(OC)c(N2C(=O)/C(=C/c3ccco3)C(=O)NC2=S)c1 | 0.0947µM | · | 3.55µM | 1.58µM | 8.91µM
C/C=C1/CN2CC[C@]34C(=C(C=O)[C@@H]1C[C@H]23)Nc1c(O)cccc14 | – | – | · | – | ·
COc1ccc(N2C(=O)/C(=C/c3ccc(C)o3)C(=O)NC2=S)cc1 | – | · | – | – | ?
Oc1c(Br)c(Br)c(Br)c(Br)c1Br | – | ? | ? | · | 50.1µM
O=c1[nH]c(=O)n(-c2ccccc2F)c(O)c1C=NCCC1=CCCCC1 | – | – | – | – | –
SMILES | APE1 inh-1 | RECQ1 helicase | PGK inhibitor | BLM helicase inh | FEN1 inhibitor | others
CN1C(=O)/C(=C\c2ccc(N3CCCCCC3)cc2)C(=O)NC1=S | – | – | – | – | –
COc1ccc(/C=C2\C(=O)NC(=S)N(C)C2=O)cc1C | – | – | 10µM | – | 50.1µM
O=C1NC(=O)C(=Cc2ccc(-c3ccc(Cl)cc3)o2)C(=O)N1 | – | · | – | – | 17.8µM
O=C(O)c1ccc2[nH]cc(CCCCN3CC=C(c4ccccc4)CC3)c2c1 | ? | – | · | – | · | DNA dye displace=–;Endo IV inh=–;APE1 inh-2=?;APE1 FP=–
O=C1NC(=S)N(c2ccc(F)cc2)C(=O)/C1=C\c1ccoc1 | ? | 31.6µM | 10µM | – | 7.94µM
Cc1ccc(-n2c(O)c(/C=N/N3CCCCC3c3cccnc3)c(=O)[nH]c2=S)cc1 (configuration not stated) | – | 31.6µM | – | – | –
CN1C(=O)/C(=C/C=C/c2ccco2)C(=O)NC1=S | 25.1µM | ? | 28.2µM | – | 20µM | DNA dye displace=–;Endo IV inh=–;APE1 inh-2=14.1µM;APE1 FP=–
CN1/C(=C\C=C\C2=[N+](C)c3ccc4ccccc4c3C2(C)C)C(C)(C)c2ccccc21 | 28.2µM | 28.2µM | · | 31.6µM | ·
CCCNC(=O)c1c(N)n(Cc2ccco2)c2nc3ccccc3nc12 | – | – | – | – | –
Cc1ccsc1/C=C1\C(=O)NC(=S)N(C)C1=O | – | · | – | – | 79.4µM
CCCCOc1ccc(CC2C(=O)N(C)C(=O)N(C)C2=O)cc1 | – | – | – | – | –
[Cd+2].[Cl-].[Cl-] | 0.794µM | 35.5µM | · | · | ·
O=C(Cl)/C=C/C(=O)Cl | – | – | · | · | ·
Cn1nc(-c2ccccc2)nc2c(=O)n(C)c(=O)nc1-2 | · | · | · | · | –
O=C1NC(=O)C(=Cc2ccco2)C(=O)N1 | · | · | 11.2µM | · | ?
Clc1ccc(C(c2ccc(Cl)cc2)n2cc[n+](CC(OCc3ccc(Cl)cc3Cl)c3ccc(Cl)cc3Cl)c2)cc1 (configuration not stated) | – | ? | – | · | 79.4µM
c1ccc2nc3ccccc3cc2c1 | – | – | · | – | ?
CCCc1nc(SC)ncc1C(=O)Nc1ccc(Cl)cc1C(=O)c1ccccc1 | · | · | – | – | –
COc1ccc(OC)c(CN2CCCC(C(=O)c3sccc3C)C2)c1 (configuration not stated) | – | – | – | – | –
COC(=O)C1=C(c2ccccc2)C[C@@H]2CC[C@H]1N2C(=O)N1CCC(C)CC1 | · | · | – | · | –
Cc1ccc(N2C(=O)/C(=C/c3ccc(CN(CCC#N)S(C)(=O)=O)o3)C(=O)NC2=S)cc1C | ? | 25.1µM | · | – | ·
CCOc1ccc(N2C(=O)/C(=C/c3ccc(C)o3)C(=O)NC2=S)cc1 | – | · | ? | – | 22.4µM
Cc1cc(/C=C2\C(=O)NC(=O)N(Cc3ccco3)C2=O)c(C)n1-c1ccc(O)cc1 | – | – | – | 25.1µM | ?
[Cl-].[Cl-].[Hg+2] | · | – | · | – | ·
NC(N)=NC(=O)c1nc(Cl)c(N)nc1N | 39.8µM! | – | – | ? | ?

Screens as filed in PubChem BioAssay.
